Shown are actives, neighbours in structure and some others; about 1.3% of the full set was active somewhere.
Pin1 inh = inhibitors of human Pin1. Q13526. Pin1 FP peptide displacement, HiFluor488, 10 min. Potency, µM (titrated, usually from 115 µM), for inactives: at the highest dose activity, negative = inhibition, hits mostly inhibitors. 390,000 compounds, 0.009% hits. AID 504891; active = well fitted inhibition curve with a large enough effect in the polarisation, with a control signal flat, not every such curve was filed as active; inconclusive = small, poorly fitted or top-dose-only effect, or effect the other way, or a change in a side signal; inactive = no such curve, though single readings can be large or run the other way; the % refers to the polarisation; also: potency is read from the fitted curve at half-maximal effect
Target sequence (Q13526 whole entry, looked up): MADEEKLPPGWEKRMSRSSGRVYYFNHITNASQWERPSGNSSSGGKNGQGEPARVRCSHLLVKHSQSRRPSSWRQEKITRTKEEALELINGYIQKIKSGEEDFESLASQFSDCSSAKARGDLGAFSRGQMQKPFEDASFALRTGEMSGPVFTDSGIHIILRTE
KAT2A inh = inhibitors of human GCN5L2 histone acetyltransferase; Potency, µM (titrated, usually from 58.9 µM), without a hit: at the top dose activity change, negative = inhibition, actives largely listed as inhibitors; Q92830; GCN5L2 HAT assay, ThioGlo1 CoA-SH fluorescence; 390,000 compounds, 0.21% hits; also: potency is read from the fitted curve at half-maximal effect
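GCN5L2 (20 nM) in 50mM HEPES pH 7.5, 0.1mM EDTA, 0.01% Tween-20 preincubated 15 min with compounds at room temperature. Reaction started with H3(1-25) 75uM, acetyl-CoA 70uM, ThioGlo1 50uM; CoA-thiol fluorescence (Ex340/Em540) read at 0 and 20 min.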
rTrxR1 inhibitor = blocks rat thioredoxin reductase 1; recombinant rTrxR1, NADPH fluorescence consumption, selenite substrate; Potency, µM (highest dose often 114 µM), for inactives: at the top dose activity change, negative = inhibition, usual class: inhibitors; 390,000 compounds, 1% hits; AID 588453; also: potency is read from the fitted curve at half-maximal effect; nearly all actives have a fitted effect of over 65% in size
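Rat TrxR1 (90 nM in the dispensed reagent) was pre-reduced with 400 uM NADPH for 5 min at room temperature, then incubated with compound for 15 min. After 400 uM selenite was added, NADPH fluorescence (Ex 340/Em 450 nm) was followed for 8 min.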
GALK inh = inhibitors of human galactokinase | Purified GALK, Kinase-Glo residual ATP luminescence | Potency, µM (highest dose often 57.5 µM), for the others: at the highest dose activity change, negative = inhibition, most hits filed as inhibitors | P51570 | 270,000 compounds, 0.007% hits | AID 1868; also: potency is read from the fitted curve at half-maximal effect
Target sequence (P51570 whole entry, looked up): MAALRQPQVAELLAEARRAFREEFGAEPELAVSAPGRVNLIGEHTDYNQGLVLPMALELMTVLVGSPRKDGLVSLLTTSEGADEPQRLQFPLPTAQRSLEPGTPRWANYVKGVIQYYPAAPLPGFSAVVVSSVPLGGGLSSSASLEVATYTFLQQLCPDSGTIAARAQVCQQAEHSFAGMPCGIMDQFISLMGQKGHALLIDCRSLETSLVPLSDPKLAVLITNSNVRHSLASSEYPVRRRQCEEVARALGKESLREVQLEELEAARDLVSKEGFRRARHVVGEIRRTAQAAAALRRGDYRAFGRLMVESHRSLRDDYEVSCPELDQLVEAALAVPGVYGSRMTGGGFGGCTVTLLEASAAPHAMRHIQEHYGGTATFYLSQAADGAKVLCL
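Kinase-Glo Plus luminescence measured ATP left after a 1 h room-temperature reaction. The reaction used 5 nM GALK, 100 uM galactose and 35 uM ATP at pH 8.0 (20 mM HEPES, 5 mM MgCl2, 60 mM NaCl, 1 mM DTT, 0.01% BSA).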
TrxR1 substrate = rat thioredoxin reductase 1 substrate activity | O89049 | purified TrxR1 substrate turnover, NADPH consumption readout | Potency, µM (titrated, usually from 114 µM), for inactives: at the highest dose activity change, negative = substrate turnover | 390,000 compounds, 0.01% hits; also: potency is read from the fitted curve at half-maximal effect; nearly all actives have a fitted effect of over 50% in size
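Rat TrxR1, dispensed at 90 nM, was prereduced with 400 uM NADPH (final) for 5 min at ~22 deg C, then incubated with compound 15 min before 400 uM selenite. A first-read NADPH fluorescence drop versus no-compound background flagged substrates.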
Giardia killer = kills Giardia lamblia; activity change, % at 7.66 µM, hits read low; Giardia lamblia trophozoite viability; 340,000 compounds, 0.15% hits; in the data active = activity change below about -80%; inconclusive = between about -30% and that limit;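 also: parasites exposed to compound for two days anaerobically before the ATP read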
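Trophozoites 100 cells/well + cpd; 48 hrs, 37 deg C, anaerobic. ATPLite 1-Step added, 15-30 min RT, luminescence read (ATP-based viability).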
Active calls of the source: *; ? = inconclusive; . = no result shown; [ ] = dose if it differs, or a comment. Unless noted, calls follow the shape of the dose curve; as a rule, active = well fitted curve in the direction sought with a large enough effect; inconclusive = small, poorly fitted or top-dose-only effect, or another doubt; inactive = no such curve, though single readings can be large; an effect the other way counts as inactive or inconclusive. % is scaled to controls: 0 for no effect and ±100 for the full control effect.

SMILES | Pin1 inh | KAT2A inh | rTrxR1 inhibitor | GALK inh | TrxR1 substrate | Giardia killer
O=[N+]([O-])c1ccc(N2CCN(c3ccccc3)CC2)cc1 | 5% | -6% | 21% | 0% | 3% | -4
O=C/C=C/c1c(-c2ccccc2)cc2oc3ccccc3cc1-2 | -4% | -10% | 45µM* | 6% | -5% | -22
NC(=N\N=Cc1ccco1)/C(N)=N/N=Cc1ccco1 | -5% | . | 79µM* | . | ? | 18
O=C(NC(=S)NNS(=O)(=O)c1ccc(Cl)cc1)c1cccnc1 | -2% | -6% | 18µM* | 1% | 9% | -6
CN(C)CCNc1oc(COc2ccc(Cl)cc2Cl)nc1C#N | ? | ? | -13% | 0% | 9%[57.1 µM] | 7
Cc1ccc(-c2c(C(=O)N3CCN(c4ccc(F)cc4)CC3)oc(=O)c3ccccc23)cc1 | -1% | -1% | 9% | . | -2% | .
Cc1ccc(S(=O)(=O)N2CCN(Cc3ccccc3C(F)(F)F)CC2)cc1 | -1% | 1.6µM* | 18%[57.1 µM] | -1% | 7%[57.1 µM] | 7
CC(=O)c1ccc(NC(=O)c2noc3c2CCC3)cc1 | ? | ? | 50µM* | -1% | -10% | 6
CC1CCN(c2ccc(NC(=S)NC(=O)c3ccc(-c4cccc([N+](=O)[O-])c4)o3)cc2)CC1 | 6% | ? | 20µM* | -3% | -4% | 6
CC[n+]1ccc(C[n+]2ccccc2)c2ccccc21 | ? | 28µM* | ? | 0% | -13% | -25
O=c1c2c([N+](=O)[O-])cc([N+](=O)[O-])cc2sn1Cc1ccccc1 | 1% | 1.3µM* | ? | . | -11% | 21
CCCOc1ccc(NC(=O)CC2C(=O)N(c3cccc(C)c3)C(=O)N2CCc2ccncc2)cc1 (stereo not given) | 7% | 3% | 28% | . | -3% | .
O=c1c2ccccc2sn1-c1ccc(S(=O)(=O)N2CCCCC2)cc1 | 3% | . | 26% | . | 6% | -1
NC(=O)C1CCN(c2nccc(-c3ccc4c(c3)OCCCO4)n2)CC1 | 0% | . | . | . | . | .
CCCCCCCCCCCCCCC(C(=O)O)C(O)(CC(=O)OC)C(=O)O (stereo not given) | . | 13µM* | . | . | . | .
Nc1nc(=S)[nH]c(N)c1N | . | . | -1% | . | 2% | .
CCCCCCN(C(=O)CCl)c1ccccc1 | -8% | 2% | 18µM* | 4% | -3% | 1
N#CC1=C(N)C(C#N)(C#N)C2(C(=O)Nc3ccccc32)C2CCCC=C12 (stereo not given) | 2% | -9% | 56µM* | 1% | -7% | 4
CC(C)c1nnc(NC(=O)c2nc(S(=O)(=O)Cc3ccccc3F)ncc2Cl)s1 | -3% | 4% | 50µM* | -4% | 0% | ?
Cc1sc2nc(C(C)C)nc(SCC(=O)N3CCN(C(=O)c4ccco4)CC3)c2c1C | 56% | -7% | 16µM* | -6% | 0%[57.1 µM] | 7
NC(=O)c1nsc(C(=O)N(Cc2ccccc2Cl)C(C(=O)NCC2CCCO2)c2ccc(O)cc2)c1N (stereo not given) | -1% | -10% | 4% | 12% | 14% | ?
Cc1ccc(-c2ccc(CCC(=O)O)n2-c2ccc(C)c(Cl)c2)cc1 | . | 0% | ? | . | 2% | .
CCC1CCCCN1C(=O)CSc1nnc(N)s1 (stereo not given) | 5% | 0% | 21% | . | -3% | -27
CCOc1ccc(N2C(=O)CC(Sc3nc4ccc(OCC)cc4s3)C2=O)cc1 (stereo not given) | -2% | . | -9% | . | -7% | 15
COc1ccc(-c2c(C#Cc3ccsc3)c3ccccc3n2C)cc1 | ? | -4% | 10µM* | . | 14%[57.1 µM] | -24
CCOC(=O)C(C(=O)OCC)C(C(=O)OCC)N1CCOCC1 (stereo not given) | -7% | -9% | 1.3µM* | -2% | 6% | 7
CC1CCCC(NC(=O)CSC2CCCCC2)C1C (stereo not given) | 1% | -11% | 6%[57.1 µM] | 2% | 6%[57.1 µM] | 1
